Screening results from PubChem BioAssay.
HepG2 viability: qHTS for Inhibitors of TGF-b: Cytotox Counterscreen; HepG2 CAGA-GFP viability, ATP luminescence, 18 h; Potency, µM (titrated, usually from 46.1 µM), hits mostly cytotoxic; hit rate 0.76% among 410,000
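CellTiter-Glo luminescence gave cytotoxicity after 18 hours at 37 degrees C. The cells were HepG2 CAGA-GFP in 1% FBS DMEM, stimulated with 500 pg/mL TGF-beta after compound addition. %Activity was normalised to no-cell wells (complete cell-killing) and DMSO (no toxicity), and curves were fitted and classified.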
ATXN2 expr inh: Primary qHTS for Inhibitors of ATXN expression; HEK-293 ATXN2-luciferase reporter, luminescence, 24 h; Potency, µM (titrated, usually from 57 µM), usual class: inhibitors; hit rate 0.72% among 360,000; note: nearly all actives have a fitted effect of over 55% in size
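ATXN2-luciferase reporter cells (luciferase flanked by upstream and downstream ATXN2 gene portions) were treated 24 h at 37 °C with compounds at up to 57 uM. SteadyGlo luminescence gave expression; GF-AFC fluorescence gave viability.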
GLP1R inv ag: qHTS of GLP-1 Receptor Inverse Agonists (Inhibition Mode); Glucagon-like peptide 1 receptor (Homo sapiens), P43220; hit rate 1.6% among 410,000; HEK293 GLP-1R CRE-luciferase, luminescence, 24 h; GLP-1R form is constitutively active; Potency, µM (highest dose often 38.3 µM), most hits filed as inhibitors; note: nearly all actives have a fitted effect of over 55% in size
Target sequence (P43220 whole entry, looked up): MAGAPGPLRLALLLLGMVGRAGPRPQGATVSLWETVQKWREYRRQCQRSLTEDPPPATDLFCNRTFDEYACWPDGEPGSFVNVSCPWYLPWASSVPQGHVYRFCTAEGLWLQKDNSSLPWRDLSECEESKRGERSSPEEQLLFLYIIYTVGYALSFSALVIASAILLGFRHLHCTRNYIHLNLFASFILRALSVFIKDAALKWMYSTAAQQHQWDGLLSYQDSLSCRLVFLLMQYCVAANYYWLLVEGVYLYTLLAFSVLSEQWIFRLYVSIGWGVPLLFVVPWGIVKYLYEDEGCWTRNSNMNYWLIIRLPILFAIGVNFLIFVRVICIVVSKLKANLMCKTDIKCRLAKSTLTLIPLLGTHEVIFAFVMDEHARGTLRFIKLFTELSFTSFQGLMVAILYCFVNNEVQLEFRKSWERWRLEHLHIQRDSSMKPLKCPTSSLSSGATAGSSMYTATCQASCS
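HEK293 cells stably co-expressing constitutively active GLP-1R and a cAMP-responsive luciferase reporter were seeded in DMEM with 10% Nu serum, given compounds after 12 h, and incubated 24 h at 37 deg C. Luminescence was then read.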
GLP1R ag: qHTS of GLP-1 Receptor Agonists | hit rate 0.007% among 380,000 | Glucagon-like peptide 1 receptor (Homo sapiens), P43220 | HEK293 GLP-1R CRE-luciferase, luminescence, 4-6 h; cells express a hypersensitive GLP-1R form | Potency, µM (top dose mostly 45.6 µM), hits mostly activators
S2 tox: Viability Counterscreen for Primary qHTS for Inhibitors of ATXN expression; AID 651635, 2014; Potency, µM (titrated, usually from 56.7 µM), hits mostly cytotoxic; hit rate 0.49% among 400,000; S2 cells (HEK-293 line with an ATXN2-luciferase reporter) viability, CellTiter-Fluor protease fluorescence, 24 h; note: nearly all actives have a fitted effect of over 40% in size
TGFb SMAD3 inh: qHTS for Inhibitors of TGF-b. hit rate 1.2% among 410,000. Potency, µM (titrated, usually from 46.1 µM), most hits filed as inhibitors. HepG2 CAGA-GFP TGF-b/SMAD3 reporter, GFP fluorescence, 18 h; TGF-beta stimulated, 500 pg/mL final; note: nearly all actives have a fitted effect of over 65% in size
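Inhibition was scored as loss of TGF-beta-induced (500 pg/mL final, 18 hours, 37 degrees C) GFP in HEPG2 cells carrying a CAGA-GFP reporter, in DMEM with 1% FBS. Well GFP was summed per cell; Activity was normalised to unstimulated and stimulated DMSO wells, then concentration-response fitting.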
Hits are given with their value; ! = a repeat was not active; [ ] = another dose, or the depositor's remark. Sampled rows, rich in hits. Any-hit rate of the full collection: about 3.7%. Calls come from the whole dose curve; as a rule, active = well fitted curve in the direction sought with a large enough effect; inconclusive = small, poorly fitted or top-dose-only effect, or another doubt; inactive = no such curve, though single readings can be large; an effect the other way counts as inactive or inconclusive.

For Nc1[nH]c(C(=O)c2ccccc2)c(-c2ccccc2Br)c1C(=O)NCCc1c[nH]c2ccccc12 the results were ATXN2 expr inh inconclusive, GLP1R inv ag inconclusive, GLP1R ag inactive and S2 tox 20µM.
`c1ccc(Nc2ccccc2)cc1` gave HepG2 viability inactive, ATXN2 expr inh inactive, GLP1R inv ag inactive, GLP1R ag inactive, S2 tox inactive and TGFb SMAD3 inh inactive.
C=CC[N@@+]12CC[C@@]34c5ccccc5N5/C=C6/[C@H]7C[C@H]8[C@@]9(CC[N@@+]8(CC=C)C/C7=C/CO)c7ccccc7N(/C=C(/[C@@H](C[C@@H]31)/C(=C\CO)C2)[C@H]54)[C@@H]69 was read as S2 tox inactive.
For NC(=S)NN=Cc1nccc2c(C(F)(F)F)cccc12 the results were HepG2 viability inactive, GLP1R inv ag 1.26µM, GLP1R ag inactive, S2 tox inconclusive and TGFb SMAD3 inh inconclusive.
Screening O=C1C=C(N2CCOCC2)c2ccccc2C1=O returned HepG2 viability 5µM, ATXN2 expr inh inconclusive, GLP1R inv ag inconclusive, GLP1R ag inactive, S2 tox 25µM and TGFb SMAD3 inh 5µM.
CCN(CC)CC(=O)Oc1ccc(NC(C)=O)cc1 was read as ATXN2 expr inh inactive and S2 tox inactive.
`CCN(CC)CCN(C(=O)c1cc2ccccc2cc1OC)c1nc2ccc(OC)cc2s1` gave HepG2 viability inactive, GLP1R inv ag 5.6µM, GLP1R ag inactive, S2 tox inactive and TGFb SMAD3 inh inconclusive.
`COc1cc(CNc2ccc3[nH]c(=O)[nH]c3c2)cc(Cl)c1OCc1ccccc1F` gave HepG2 viability inactive, ATXN2 expr inh inactive, GLP1R inv ag inactive, S2 tox inconclusive and TGFb SMAD3 inh inactive.
`Cc1nc2sc(C(N)=O)c(N)c2c2c1CCCC2` gave HepG2 viability 20µM, ATXN2 expr inh inactive, GLP1R inv ag 1.1µM, GLP1R ag inactive, S2 tox inactive and TGFb SMAD3 inh inconclusive.
For CCSc1nnc(NC(=O)c2ccc3ccccc3n2)s1 the results were HepG2 viability inactive, ATXN2 expr inh inconclusive, GLP1R inv ag 5.01µM, GLP1R ag inactive and TGFb SMAD3 inh inconclusive.
`CC(=O)NC(c1ccco1)c1cc(Cl)c2cccnc2c1O` (stereo not given) gave HepG2 viability inactive, ATXN2 expr inh 8.91µM, GLP1R ag inactive, S2 tox inconclusive and TGFb SMAD3 inh inconclusive.
CN(C)CCNC(=O)c1ccccc1 was read as HepG2 viability inactive, ATXN2 expr inh inactive, GLP1R inv ag inactive, GLP1R ag inactive, S2 tox inactive and TGFb SMAD3 inh inactive.
For O=C(O)c1ccc(/C=N/Nc2ccc(F)cc2F)cc1 the results were HepG2 viability inactive, ATXN2 expr inh inactive, GLP1R inv ag inconclusive, GLP1R ag inactive, S2 tox inactive and TGFb SMAD3 inh inactive.
For C[C@]12CCC(=O)C=C1CC[C@@H]1[C@@H]2[C@@H](O)C[C@@]2(C)[C@H]1CC[C@]2(O)C(=O)COP(=O)(O)O the results were GLP1R ag inactive.
`CCC(=O)O[C@H]1C(O[C@@H]2C(C)[C@H](O[C@H]3C[C@@](C)(OC)C(O)C(C)O3)C(C)C(=O)OC(CC)[C@@](C)(O)C(O)[C@H](C)C(=O)C(C)C[C@]2(C)O)OC(C)CC1N(C)C` (stereo not given in full) gave GLP1R ag inactive.
Screening NNC(=S)NC1CCCCCCCCCCC1 returned HepG2 viability 8.91µM, GLP1R inv ag inconclusive, GLP1R ag inactive, S2 tox inactive and TGFb SMAD3 inh 10µM.
Cc1cccc(C(=O)N2CCC(=O)N(C(COCc3ccccc3)Cc3ccccc3)CC2)c1 (stereo not given) was read as HepG2 viability inactive, ATXN2 expr inh inactive, GLP1R inv ag inconclusive, GLP1R ag inactive, S2 tox inactive and TGFb SMAD3 inh inactive.
For O=C(NNC(=O)c1cc(-c2ccc(Cl)cc2Cl)nc2ccccc12)Nc1ccccc1 the results were HepG2 viability inactive, ATXN2 expr inh inactive, GLP1R inv ag 2.82µM, GLP1R ag inactive, S2 tox inconclusive and TGFb SMAD3 inh inconclusive.
Cc1ccc(N2CC(C(=O)NCCS(=O)(=O)N3CCN(c4ccc(F)cc4)CC3)CC2=O)cc1 (stereo not given) was read as HepG2 viability 1µM!, ATXN2 expr inh inactive, GLP1R inv ag inactive, GLP1R ag inactive, S2 tox inactive and TGFb SMAD3 inh inactive.
Screening CCCCCNC(=O)C(c1ccc(-c2ccccc2)cc1)n1c(=O)c(-c2cc3ccccc3[nH]2)nc2ccccc21 (stereo not given) returned GLP1R inv ag inactive.
CCOCc1cc(CN2CCN(c3cccc(Cl)c3)CC2)c(O)c2ncccc12 was read as HepG2 viability inactive, GLP1R inv ag inconclusive and TGFb SMAD3 inh 2µM.
`O=C(CSCc1cnn(-c2ccccc2)c1-n1cccc1)NCc1ccccc1F` gave HepG2 viability inactive, GLP1R inv ag 12.6µM and TGFb SMAD3 inh inconclusive.
Screening Nc1nc(NCc2ccc(Cl)cc2Cl)c2[nH]cnc2n1 returned HepG2 viability inactive and TGFb SMAD3 inh inactive.
Cc1nnc(SCc2ccccc2Cl)c2cc3occc3n12 was read as HepG2 viability inactive, GLP1R inv ag inactive and TGFb SMAD3 inh inconclusive.
Screening COc1ccc(S(=O)(=O)Nc2cc3c(cc2NCc2ccccc2)n(C)c(=O)n3C)cc1OC returned HepG2 viability inactive, ATXN2 expr inh inactive, GLP1R inv ag inactive, S2 tox inactive and TGFb SMAD3 inh inactive.
For CC(NC(CCc1ccccc1)C(=O)O)C(=O)N1CCCC1C(=O)O (stereo not given) the results were GLP1R ag inactive.
Screening CC(C)CC(N)c1cn([C@@H](CCC(=O)O)C(=O)N2CCNCC2)nn1 (stereo not given in full) returned HepG2 viability inactive, ATXN2 expr inh inactive, GLP1R inv ag inactive, GLP1R ag inactive, S2 tox inactive and TGFb SMAD3 inh inactive.
CCOC(=O)c1c(C)nn(-c2ccc(NC(=O)c3c(C)noc3C)cc2)c1C was read as HepG2 viability inactive, ATXN2 expr inh inconclusive, GLP1R inv ag inactive, GLP1R ag inactive, S2 tox inactive and TGFb SMAD3 inh inactive.
`O=C(Nc1ccc(Oc2ccccc2)cc1)c1ccc(F)c(S(=O)(=O)N2CCN(c3ccccc3F)CC2)c1` gave HepG2 viability inactive, GLP1R inv ag inconclusive and TGFb SMAD3 inh inconclusive.
CCCCCCC(C)n1[nH]c(=O)c2c(C)cc(C)nc21 (stereo not given) was read as HepG2 viability inactive, ATXN2 expr inh inactive, GLP1R inv ag 10µM, GLP1R ag inactive, S2 tox inactive and TGFb SMAD3 inh inactive.
